From PubChem BioAssay (EPA / NIEHS)
Activity calls are given as the source filed them. How the source made its calls: active means hit-call score of the fitted dose curve at least 0.9, where 1 is the maximum; inactive means score below 0.9.

Experiments:
Settings in all cases: mRNA level, 48 h; actives raise or lower the signal
[1] = read-out: Intercellular Adhesion Molecule 1 (ICAM1), ICAM1 (gene 3383); test: LTEA_HepaRG_ICAM1: Life Technologies and Expression Analysis (LTEA) Assay for Intercellular Adhesion Molecule 1 (ICAM1) using HepaRG (AID 2283507)
In short: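 ICAM1 transcript levels measured by qRT-PCR, normalized to three housekeeping genes (ACTB, GAPDH, POLR2A), after 48 h chemical exposure of HepaRG cells. Duplicate eight-point half-log series from 100 uM in 0.5% DMSO; gain or loss fitted against vehicle.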

[2] = read-out: Insulin-like growth factor-binding protein 1 (IGFBP1), IGFBP1 (gene 3484); test: LTEA_HepaRG_IGFBP1: Life Technologies and Expression Analysis (LTEA) Assay for Insulin-like growth factor-binding protein 1 (IGFBP1) using HepaRG (AID 2283508)
In short: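 Read-out is qRT-PCR transcript level normalized to three housekeeping genes, fitted in both directions against 0.5% DMSO. Differentiated HepaRG cells received eight half-log concentrations (top 100 uM) in duplicate for 48 h in serum-free induction medium.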

[3] = read-out: Interleukin 6 (IL6), IL6 (gene 3569); test: LTEA_HepaRG_IL6: Life Technologies and Expression Analysis (LTEA) Assay for Interleukin 6 (IL6) using HepaRG (AID 2283509)
In short: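 HepaRG, ~100,000 cells/well, 48 h pre-culture; serum-free induction medium; cmpd 8-pt half-log from 100 uM, 0.5% DMSO, duplicate, 48 h. Lysis in RLT, TaqMan qRT-PCR; gain or loss vs DMSO.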

[4] = read-out: Interleukin 6 Receptor (IL6R), IL6R (gene 3570); test: LTEA_HepaRG_IL6R: Life Technologies and Expression Analysis (LTEA) Assay for Interleukin 6 Receptor (IL6R) using HepaRG (AID 2283510)
In short: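 Differentiated HepaRG cells, plated 48 h, then exposed in duplicate for 48 h in serum-free induction medium to 8 half-log concentrations (top 100 uM, 0.5% DMSO). IL6R mRNA measured by TaqMan qRT-PCR, normalized to ACTB/GAPDH/POLR2A; bidirectional fit vs DMSO.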

[5] = read-out: Potassium channel subfamily K member 1 (KCNK1), KCNK1 (gene 3775); test: LTEA_HepaRG_KCNK1: Life Technologies and Expression Analysis (LTEA) Assay for Potassium channel subfamily K member 1 (KCNK1) using HepaRG (AID 2283511)
In short: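 Gain or loss of KCNK1 mRNA is the read-out, quantified by qRT-PCR against three housekeeping genes after 48 h chemical treatment of human HepaRG liver cells. Concentrations ran from 100 uM downward in half-log steps, vehicle 0.5% DMSO.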

[6] = read-out: Keratin 19 (KRT19), KRT19 (gene 3880); test: LTEA_HepaRG_KRT19: Life Technologies and Expression Analysis (LTEA) Assay for Keratin 19 (KRT19) using HepaRG (AID 2283512)
In short: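 KRT19 transcript measured by TaqMan qRT-PCR, referenced to three housekeeping genes, after HepaRG cells received test chemicals for 48 h. Eight half-log concentrations, top 100 uM, 0.5% DMSO vehicle; increases and decreases both fitted.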

[7] = read-out: JUN Transcription Factor, JUN (gene 3725); test: LTEA_HepaRG_JUN: Life Technologies and Expression Analysis (LTEA) Assay for JUN Transcription Factor using HepaRG (AID 2283513)
In short: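 HepaRG cells, 48 h post-plating, exposed 48 h in serum-free induction medium to 8-point half-log series (top 100 uM, 0.5% DMSO), duplicate; mRNA by qRT-PCR (TaqMan, Fluidigm), normalized to ACTB/GAPDH/POLR2A; bidirectional fit vs DMSO.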

[8] = read-out: Lipase C (LIPC), LIPC (gene 3990); test: LTEA_HepaRG_LIPC: Life Technologies and Expression Analysis (LTEA) Assay for Lipase C (LIPC) using HepaRG (AID 2283514)
In short: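 Read-out is LIPC transcript level by TaqMan qRT-PCR, normalized to three housekeeping genes, after 48 h chemical treatment of human HepaRG liver cells. Curves span eight concentrations topping at 100 uM; activity in either direction scored relative to 0.5% DMSO.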

[9] = read-out: Lipoprotein lipase (LPL), LPL (gene 4023); test: LTEA_HepaRG_LPL: Life Technologies and Expression Analysis (LTEA) Assay for Lipoprotein lipase (LPL) using HepaRG (AID 2283515)
In short: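 Read-out is LPL transcript level by qRT-PCR, normalized to three housekeeping genes and fitted bidirectionally against the DMSO control. Human HepaRG cells received chemicals for 48 h at up to 100 uM.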

[10] = read-out: MicroRNA 122 (MIR122), gene 406906; test: LTEA_HepaRG_MIR122: Life Technologies and Expression Analysis (LTEA) Assay for MicroRNA 122 (MIR122) using HepaRG (AID 2283516); further: the transcript read is the microRNA miR-122
In short: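 Differentiated human HepaRG cells in serum-free induction medium exposed 48 h to 8 half-log concentrations from 100 uM in 0.5% DMSO, duplicate. MIR122 quantified by Fluidigm TaqMan qRT-PCR, normalised to ACTB, GAPDH, POLR2A; fold change fitted bidirectionally versus DMSO.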

[11] = read-out: matrix metalloproteinase-10 (MMP10), MMP10 (gene 4319); test: LTEA_HepaRG_MMP10: Life Technologies and Expression Analysis (LTEA) Assay for matrix metalloproteinase-10 (MMP10) using HepaRG (AID 2283517)
In short: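 Gain or loss of MMP10 mRNA is fitted relative to the 0.5% DMSO vehicle. The human hepatic line HepaRG receives a 48-hour serum-free exposure, in duplicate, with a maximum concentration of 100 uM.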

MYC, MYC (gene 4609) = test: LTEA_HepaRG_MYC: Life Technologies and Expression Analysis (LTEA) Assay for MYC using HepaRG (AID 2283518)
In short: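 MYC transcript changes, up or down relative to 0.5% DMSO, from TaqMan qRT-PCR normalized to three housekeeping genes. Human HepaRG cultures received chemicals for 48 h at eight half-log concentrations up to 100 uM, in duplicate.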

[12] = read-out: matrix metalloproteinase-3 (MMP3), MMP3 (gene 4314); test: LTEA_HepaRG_MMP3: Life Technologies and Expression Analysis (LTEA) Assay for matrix metalloproteinase-3 (MMP3) using HepaRG (AID 2283519)
In short: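 HepaRG, human; 48 h dosing, 8 conc. (max 100 uM, half-log), duplicate, 0.5% DMSO. Readout: MMP3 transcript by Fluidigm TaqMan qRT-PCR, ACTB/GAPDH/POLR2A-normalised. Gain or loss fitted vs DMSO.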

[13] = read-out: Paternally Expressed 10 (PEG10), PEG10 (gene 23089); test: LTEA_HepaRG_PEG10: Life Technologies and Expression Analysis (LTEA) Assay for Paternally Expressed 10 (PEG10) using HepaRG (AID 2283520)
In short: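 Differentiated HepaRG cells exposed 48 h in serum-free induction medium to eight half-log concentrations topping at 100 uM, 0.5% DMSO, in duplicate. PEG10 mRNA quantified by TaqMan qRT-PCR, normalized to ACTB, GAPDH and POLR2A; bidirectional fit versus DMSO.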

[14] = read-out: Protein phosphatase 2A (PPP2R4), PTPA (gene 5524); test: LTEA_HepaRG_PPP2R4: Life Technologies and Expression Analysis (LTEA) Assay for Protein phosphatase 2A (PPP2R4) using HepaRG (AID 2283522)
In short: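 Differentiated human HepaRG cells in serum-free induction medium were exposed 48 h to 8 concentrations (top 100 µM, half-log steps, duplicate) in 0.5% DMSO. PPP2R4 mRNA was measured by TaqMan qRT-PCR, normalised to ACTB, GAPDH and POLR2A, and fitted bidirectionally versus DMSO.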

[15] = read-out: Phosphatase and tensin (PTEN), PTEN (gene 5728); test: LTEA_HepaRG_PTEN: Life Technologies and Expression Analysis (LTEA) Assay for Phosphatase and tensin (PTEN) using HepaRG (AID 2283523)
In short: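 Read-out is PTEN transcript level by multiplexed TaqMan qRT-PCR after 48 h chemical treatment of human HepaRG cultures in serum-free induction medium. Concentrations spanned 100 uM downward in half-log steps, 0.5% DMSO throughout; activity fitted in both directions against vehicle.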

[16] = read-out: solute carrier (SLC22A1), SLC22A1 (gene 6580); test: LTEA_HepaRG_SLC22A1: Life Technologies and Expression Analysis (LTEA) Assay for solute carrier (SLC22A1) using HepaRG (AID 2283524)
In short: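 HepaRG (human liver line), 48 h dosing in serum-free induction medium; 8 conc., half-log down from 100 uM, 0.5% DMSO vehicle, duplicates. Endpoint: SLC22A1 mRNA, qRT-PCR, housekeeping-normalized; gain/loss fit vs DMSO.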

[17] = read-out: NAD(P)H dehydrogenase [quinone] 1 (NQO1), NQO1 (gene 1728); test: LTEA_HepaRG_NQO1: Life Technologies and Expression Analysis (LTEA) Assay for NAD(P)H dehydrogenase [quinone] 1 (NQO1) using HepaRG (AID 2283526)
In short: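 Differentiated human HepaRG cells in serum-free induction medium, dosed in duplicate for 48 h at 8 half-log concentrations up to 100 uM in 0.5% DMSO. NQO1 mRNA by qRT-PCR normalized to ACTB, GAPDH, POLR2A; bidirectional fit versus DMSO baseline.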

SMILES: CCOC(=O)C(C)Oc1ccc(Oc2cnc3cc(Cl)ccc3n2)cc1 (centres undefined)
- outcome [1]: inactive
- outcome [2]: inactive
- outcome [3]: inactive
- outcome [4]: inactive
- outcome [5]: inactive
- outcome [6]: inactive
- outcome [7]: inactive
- outcome [8]: inactive
- outcome [9]: inactive
- outcome [10]: inactive
- outcome [11]: inactive
- outcome (MYC, MYC (gene 4609)): inactive
- AC50 [12]: 8.53 µM (active)
- outcome [13]: inactive
- outcome [14]: inactive
- outcome [15]: inactive
- AC50 [16]: 17.2 µM (active)
- outcome [17]: inactive

SMILES: O=C(O)c1ccccc1
- outcome [1]: inactive
- outcome [2]: inactive
- outcome [3]: inactive
- outcome [4]: inactive
- outcome [5]: inactive
- outcome [6]: inactive
- outcome [7]: inactive
- outcome [8]: inactive
- outcome [9]: inactive
- outcome [10]: inactive
- outcome [11]: inactive
- outcome (MYC, MYC (gene 4609)): inactive
- outcome [12]: inactive
- outcome [13]: inactive
- outcome [14]: inactive
- outcome [15]: inactive
- outcome [16]: inactive
- outcome [17]: inactive

SMILES: CN(C)C(=O)Nc1ccc(Cl)c(Cl)c1
- outcome [1]: inactive
- AC50 [2]: 34.6 µM (active)
- outcome [3]: inactive
- outcome [4]: inactive
- outcome [5]: inactive
- AC50 [6]: 50 µM (active)
- outcome [7]: inactive
- outcome [8]: inactive
- outcome [9]: inactive
- outcome [10]: inactive
- outcome [11]: inactive
- AC50 (MYC, MYC (gene 4609)): 68.8 µM (active)
- outcome [12]: inactive
- AC50 [13]: 63.8 µM (active)
- outcome [14]: inactive
- outcome [15]: inactive
- AC50 [16]: 51.5 µM (active)
- outcome [17]: inactive
